# “And” between values parts separate entries of the source, which are not always exact repeats. Equal entries are not always repeated. A structure can be active in one record and inactive in another. The source made the active and inactive calls. Cut-off read from the data, not from the text of the source, unless noted: active = inhibition above about 80%; inactive = the rest.
# Columns and labels:
# [1] = growth inhibition, single agent or in combination, cell-based, chromothripsis tumors, cisplatin or BGB combos (AID 1671449); details: LFS_MB_P medulloblastoma cells;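 note: cells exposed for 96 hours; 0% = vehicle DMSO and 100% = killing by high DMSO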
# [2] = growth inhibition, single agent and combos, cell-based, chromothripsis tumors, cisplatin or BGB combos (AID 1671450); details: HDN33 neuroblastoma cells, stronger effect = higher value;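 note: cells exposed to compound for four days; 0% = vehicle DMSO and 100% = cell killing by high DMSO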
# [3] = growth inhibition, single agents and combos, ICB984, cell-based, cisplatin or BGB combos, synergistic combos for chromothripsis tumors (AID 1671451; call rule not given here;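 note: cells exposed for 96 hours before readout; 0% = vehicle DMSO and 100% = killing by high DMSO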); details: ICB984 medulloblastoma cells, drug combinations, stronger effect = higher value
# [4] = growth inhibition, single agents and combos, LFS_MB_1R, cell-based, cisplatin or BGB combos, synergistic combos for chromothripsis tumors (AID 1671452); details: LFS_MB_1R medulloblastoma cells, stronger effect = higher value;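 note: cells exposed for 96 hours before readout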
# [5] = growth inhibition, single agents and combos, HTB85, cell-based, BGB or cisplatin IC20 combos, synergistic combos for chromothripsis tumors (AID 1671453); details: HTB85 osteosarcoma cells, drug combinations, stronger effect = higher value;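 note: cells exposed for 96 hours before readout; 0% = vehicle DMSO and 100% = high DMSO killing control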
# [6] = growth inhibition, single agents and combos, CRL2098, cell-based, BGB or cisplatin IC20 combos, synergistic combos for chromothripsis tumors (AID 1671454); details: CRL2098 osteosarcoma cells, drug combinations, stronger effect = higher value;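 note: cells exposed for 96 h before readout; 0% = vehicle DMSO and 100% = killing by high DMSO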
# [7] = growth inhibition, single agents and combos, HD-MB03, cell-based, BGB or cisplatin IC20 combos, synergistic combos for chromothripsis tumors (AID 1671455; in the data active = inhibition above about 83%;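 note: 0% = vehicle DMSO and 100% = high DMSO as cytotoxic control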); details: HD-MB03 medulloblastoma cells, stronger effect = higher value
# [8] = growth inhibition, single agents and combos, UWB1.289, cell-based, BGB or cisplatin combos, synergistic combos for chromothripsis tumors (AID 1671456); details: UWB1.289 ovarian carcinoma cells, stronger effect = higher value;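 note: cells exposed to compound for four days; 0% = vehicle DMSO and 100% = killing by high DMSO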
# [9] = growth inhibition, single agents and combos, LFS_MB_2R, cell-based, cisplatin combos, synergistic combos for chromothripsis tumors (AID 1671457); details: LFS_MB_2R medulloblastoma cells, stronger effect = higher value;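 note: cells exposed to compound for four days before readout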
# [10] = growth inhibition, MDA-MB-436, cell-based, BGB or cisplatin combos, synergistic combos for chromothripsis tumors (AID 1671458; call rule not given here;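 note: cells exposed for 96 hours; 0% = vehicle DMSO and 100% = killing by high DMSO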); details: MDA-MB-436 breast carcinoma growth inhibition, drug combinations, stronger effect = higher value
# [11] = UWB1.289_BRCA1 ovarian cancer growth, cell-based, BGB or cisplatin combinations (AID 1671459); details: UWB1.289 BRCA1 ovarian carcinoma, drug combinations, stronger effect = higher value
# [12] = drug combination toxicity in non-malignant astrocytes – cell-based, BGB or cisplatin IC20 combos, cytotoxicity control for chromothriptic childhood tumor combination screen (AID 1671460); details: Human astrocytes, viability inhibition, drug combinations, at 0.5 µM, stronger effect = higher value;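 note: cells exposed to compounds for 96 hours before viability readout; 0% = vehicle and 100% = killing control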
# [13] = BT084 cell growth, single and combined drugs, ICGC_MB145, cisplatin and BGB IC40 combos (AID 1671461); details: BT084 medulloblastoma cells, drug combinations, stronger effect = higher value;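 note: cells exposed to drugs for 96 hours; 0% = vehicle DMSO and 100% = high DMSO full killing control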
# [14] = RCMB18 cell growth, single agent and combined, cisplatin and BGB IC40 combos (AID 1671462); details: RCMB18 medulloblastoma cells, stronger effect = higher value;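 note: cells exposed to compound for four days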
# [15] = CRL1545 cell growth, single agent and combined, cisplatin and BGB IC20 combos (AID 1671464); details: CRL1545 osteosarcoma cells, stronger effect = higher value;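 note: cells exposed to compound for 96 hours before readout; 0% = vehicle DMSO and 100% = high DMSO killing control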
# [16] = measured here: combination with BGB IC40, at 0.05 µM
# [17] = measured here: with BGB IC20 combination, at 0.5 µM
# [18] = measured here: with cisplatin IC20 combination, at 0.5 µM
# [19] = measured here: combination with cisplatin, at 0.5 µM
# [20] = measured here: combination with cisplatin, at 5 µM
smiles,measurement,setting,value
CCC1(O)C(=O)OCc2c1cc1n(c2=O)Cc2cc3c(CN(C)C)c(O)ccc3nc2-1 (stereo not drawn),inhibition,"[1]; at 0.5 µM, stronger effect = higher value",-7.42% (inactive) and 3.72% (inactive) and -2.55% (inactive)
same,inhibition,"[1]; measured here: combination with BGB IC20, at 0.005 µM",-2.96% and 0.821% and -23.7%
same,inhibition,"[1]; measured here: combination with BGB IC40, at 0.005 µM",-28.9% and -14.4% and -12.5%
same,inhibition,[1]; [16],-8.3% and -3.25% and -7.46%
same,inhibition,"[1]; measured here: combination with cisplatin, at 0.5 µM, stronger effect = higher value",36.9% and 49.4% and -21.3%
same,inhibition,"[1]; measured here: combination with cisplatin, at 5 µM, stronger effect = higher value",93.3% and 91.7% and 75.9%
same,inhibition,"[2]; BGB combo, at 5 µM",96.4% and 97.1% and 98.1%
same,inhibition,[2]; at 0.5 µM,83.1% (active) and 85.8% (active) and 82.9% (active)
same,inhibition,"[2]; cisplatin combo, at 5 µM",97.1% and 98% and 96.8%
same,inhibition,[2]; [17],87% and 85.5% and 88%
same,inhibition,[2]; [18],75.5% and 82.8% and 74.8%
same,inhibition,"[2]; single agent, at 5 µM",95.8% and 96% and 97%
same,inhibition,"[3]; BGB IC20 combo, at 0.005 µM",1.19% and -8.91% and -7.41%
same,inhibition,"[3]; BGB IC40 combo, at 0.005 µM",-10.3% and 15% and 31.5%
same,inhibition,"[3]; BGB IC40 combo, at 0.05 µM",86.5% and 95.6% and 93.6%
same,inhibition,[3]; at 0.5 µM,-27.8% (inactive) and -43.8% (inactive) and -21.6% (inactive)
same,inhibition,"[3]; cisplatin combo, at 0.05 µM",86% and 95.5% and 93.6%
same,inhibition,"[3]; cisplatin combo, at 0.5 µM",-32.3% and -49.7% and -34.5%
same,inhibition,"[3]; cisplatin combo, at 5 µM",-21.2% and -33.4% and -10.9%
same,inhibition,"[3]; measured here: 5 uM single agent, at 5 µM",-12.3% and -23.2% and -4.56%
same,inhibition,[4]; at 0.5 µM,47.7% (inactive) and 43.3% (inactive) and 58.9% (inactive)
same,inhibition,[4]; [16],10.2% and -20.8% and 4.16%
same,inhibition,[4]; [19],82.2% and 88% and 73.7%
same,inhibition,[4]; [20],88.7% and 77.4% and 94.2%
same,inhibition,[5]; at 0.5 µM,96.9% (active) and 98% (active) and 97.5% (active)
same,inhibition,"[5]; measured here: with BGB IC20, at 0.5 µM",96.8% and 97.1%
same,inhibition,"[5]; measured here: with BGB IC20, at 5 µM",97.9% and 97.6% and 98.3%
same,inhibition,"[5]; measured here: with cisplatin IC20, at 0.5 µM",95.9% and 98.1% and 97.3%
same,inhibition,"[5]; measured here: with cisplatin IC20, at 5 µM",99.6% and 99.8%
same,inhibition,"[5]; single agent, at 5 µM",99.8%
same,inhibition,[6]; at 0.5 µM,65.1% (inactive) and 60.8% (inactive) and 61.1% (inactive)
same,inhibition,"[6]; measured here: combination with BGB at IC20, at 0.5 µM",71% and 76.8% and 68.6%
same,inhibition,"[6]; measured here: combination with cisplatin at IC20, at 0.5 µM",64.4% and 48.3%
same,inhibition,[7]; at 0.5 µM,98% (active) and 98.7% (active) and 97.9% (active)
same,inhibition,"[7]; measured here: combo with BGB at IC20, at 0.5 µM",98% and 98.7% and 98.4%
same,inhibition,"[7]; measured here: combo with cisplatin at IC20, at 0.5 µM",97.6% and 98.6% and 97.2%
same,inhibition,[8]; at 0.5 µM,77% (inactive) and 79.8% (inactive) and 77.4% (inactive)
same,inhibition,"[8]; measured here: inhibition with BGB combination, at 0.05 µM",19.5% and 12.5% and 11.3%
same,inhibition,"[8]; measured here: inhibition with cisplatin combination, at 0.05 µM",13.4% and 13.9% and 19.4%
same,inhibition,[9]; at 0.5 µM,-1.34% (inactive) and 9.72% (inactive) and -3.02% (inactive)
same,inhibition,[9]; [19],29.4% and 18.3% and 22.7%
same,inhibition,[9]; [20],72.5% and 69.7% and 68.5%
same,inhibition,[10]; at 0.5 µM,69.2% (inactive) and 68.2% (inactive) and 67.8% (inactive)
same,inhibition,"[10]; measured here: BGB combination, at 0.5 µM",61.3% and 61.9% and 60.6%
same,inhibition,"[10]; measured here: BGB combination, at 5 µM",65.7% and 71.1% and 67.8%
same,inhibition,"[10]; measured here: cisplatin combination, at 0.5 µM",72.6% and 68.5% and 65.5%
same,inhibition,"[10]; measured here: cisplatin combination, at 5 µM",82% and 77.6% and 79.6%
same,inhibition,"[11]; BGB combination, concentration series, at 5 µM",103% and 101% and 96.7%
same,inhibition,[11]; at 0.5 µM,82.6% (active) and 85.9% (active) and 82.4% (active)
same,inhibition,"[11]; cisplatin combination, concentration series, at 5 µM",113% and 107% and 110%
same,inhibition,[12],64.5% (inactive) and 68.3% (inactive) and 55.5% (inactive)
same,inhibition,[12]; measured here: combo with BGB IC20,69.2% and 71.9% and 60.5%
same,inhibition,[12]; measured here: combo with cisplatin IC20,49.5% and 56.1% and 33.1%
same,inhibition,[13]; at 0.5 µM,1.98% (inactive) and 4.12% (inactive) and -13.3% (inactive)
same,inhibition,"[13]; cisplatin combination, at 0.5 µM",37.8% and 38.2% and 36.1%
same,inhibition,"[13]; cisplatin combination, at 5 µM",37.9% and 28.6% and 20.5%
same,inhibition,"[13]; measured here: BGB IC40 combination 0.05 uM, at 0.05 µM",-16.5% and -30.7% and -23.7%
same,inhibition,"[13]; single agent, at 5 µM",-16% and -5.69% and -15.3%
same,inhibition,[14]; at 0.5 µM,11.7% (inactive) and 6.99% (inactive) and 15.6% (inactive)
same,inhibition,"[14]; cisplatin combo, at 5 µM",82.3% and 73.1% and 75.9%
same,inhibition,"[14]; measured here: BGB IC40 combination, at 0.05 µM",-8.83% and -28.2% and -20.8%
same,inhibition,[14]; [19],55.7% and 30% and 38.3%
same,inhibition,"[14]; single agent, at 5 µM",22.6% and 40.2% and 40.4%
same,inhibition,[15]; at 0.5 µM,78.9% (inactive) and 88.5% (active) and 81.8% (active)
same,inhibition,[15]; [17],91% and 95% and 93.8%
same,inhibition,[15]; [18],72.9% and 85.2% and 75.9%
same,inhibition,"[15]; single agent, at 0.05 µM",35.3% and 52% and 56.4%
same,inhibition,"[15]; single agent, at 5 µM",99.6% and 99.9% and 99.7%

# From PubChem BioAssay
